# PubChem BioAssay (NCATS)
# Records with an inconclusive call do not appear. A call without a number means that no potency is given here. Active and inactive are the calls of the source. Unless noted, the call rests on the fitted dose curve; in most records, active means well fitted curve in the direction sought with a large enough effect; inconclusive means small, poorly fitted or top-dose-only effect, or another doubt; inactive means no such curve, though single readings can be large; an effect the other way counts as inactive or inconclusive.
# Legend:
# [1] = qHTS for differential inhibitors of proliferation of Plasmodium falciparum line W2 (AID 1883); settings: Potency: Plasmodium falciparum W2 proliferation inhibition;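 further: potency means the concentration at half of the fitted maximal effect; parasites grown with compound for 72 h before lysis and staining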
# [2] = qHTS for differential inhibitors of proliferation of Plasmodium falciparum line HB3 (AID 1886); settings: Potency: Plasmodium falciparum HB3 proliferation inhibition;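 further: parasites grown with compound for 72 h before SYBR Green readout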; further: potency means the concentration at half of the fitted maximal effect
# [3] = molecular target: ATP-dependent DNA helicase Q1 (Homo sapiens) (UniProt P46063); assay: qHTS Validation Assay for Inhibitors of RecQ-Like Dna Helicase 1 (RECQ1) (AID 2353)
# In short: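 RECQ1T1 50 nM; forked duplex (20 bp + 30-nt ss tails) 200 nM, ATP 2 mM final; pH 8.0, 2 mM MgCl2, 2.5 ug/ml poly(dI-dC); 15 min compound preincubation; discontinuous kinetic read over 2 h at RT.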
# [4] = Cytometric Cell-Based qHTS for Inhibitors of the mTORC1 Signaling Pathway in MEF (Tsc2-/-, p53-/-) Cells (AID 2660);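 further: Tsc2 and p53 null MEFs carrying empty vector with compound for 24 h; percent of cells above a phospho-rpS6 to PI ratio cutoff in each well; series mostly up to about 38 µM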
# In short: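 Cells are plated, treated with compound for 24 hrs at 37 degree Celsius, then fixed, blocked and immunostained for phospho-rpS6 Ser235/236. Propidium iodide counterstain follows. Per-well % positive cells is derived from the PI-normalized phospho-S6 signal.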
# [5] = High Content Imaging Cell-Based qHTS for Inhibitors of the mTORC1 Signaling Pathway in MEF (Tsc2-/-, p53-/-) Cells (AID 2666);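 further: percent of cells scored positive for phospho-rpS6 Ser235/236 immunostaining by imaging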
# In short: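 Tsc2-/-, p53-/- MEFs (empty-vector stable) grown in DMEM + 10% FBS were exposed to compounds for 24 hrs at 37 degree Celsius, fixed, and stained with Alexa-488 anti-phospho-rpS6 Ser235/236 plus Hoechst. Imaging gave the percentage of positive cells per well.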
# [6] = molecular target: Ferritin light chain (Equus caballus) (UniProt P02791); assay: qHTS Validation Assay for Identification of Novel General Anesthetics (AID 2323); further: series mostly up to about 77 µM
# In short: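 Horse-spleen apoferritin (10 uM) in PBS with 50% saturated 1-aminoanthracene; compounds pin-transferred, 10 min at room temperature. Fluorescence read at 380/535 nm, normalized to free 1-AMA and 1-AMA/apoferritin values; four-parameter Hill fit.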
# [7] = qHTS Assay for Identification of Small Molecule Inducers of Hypoxia Response (AID 2120; active means well fitted curve in the direction sought with a large enough effect in the signal ratio, with a control signal flat, not every such curve was filed as active; the % refers to the signal ratio)
# In short: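 Reporter induction read as the CCF4 blue/green (460nm/530nm) emission ratio after 2.5 h dye loading at room temperature. ME-180 HRE-beta-lactamase cells received titrated compounds for 17 h at 37 degrees Celsius; AC50 values derived.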
# [8] = molecular target: RecQ-like DNA helicase BLM (Homo sapiens) (UniProt P54132); assay: qHTS Validation Assay for Inhibitors of Bloom's syndrome helicase (BLM) (AID 2364)
# In short: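 Forked 20-bp duplex substrate (200 nM, TAMRA/BHQ-2) plus 2 mM ATP added after 15 min compound preincubation with 50 nM enzyme, pH 8.0, poly(dI-dC) 2.5 ug/ml. Strand separation followed by fluorescence (525/598 nm) over 2 h, normalized to enzyme-free and DMSO controls.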
# Chain of ATP-dependent DNA helicase Q1 (Homo sapiens) (P46063 whole entry, looked up): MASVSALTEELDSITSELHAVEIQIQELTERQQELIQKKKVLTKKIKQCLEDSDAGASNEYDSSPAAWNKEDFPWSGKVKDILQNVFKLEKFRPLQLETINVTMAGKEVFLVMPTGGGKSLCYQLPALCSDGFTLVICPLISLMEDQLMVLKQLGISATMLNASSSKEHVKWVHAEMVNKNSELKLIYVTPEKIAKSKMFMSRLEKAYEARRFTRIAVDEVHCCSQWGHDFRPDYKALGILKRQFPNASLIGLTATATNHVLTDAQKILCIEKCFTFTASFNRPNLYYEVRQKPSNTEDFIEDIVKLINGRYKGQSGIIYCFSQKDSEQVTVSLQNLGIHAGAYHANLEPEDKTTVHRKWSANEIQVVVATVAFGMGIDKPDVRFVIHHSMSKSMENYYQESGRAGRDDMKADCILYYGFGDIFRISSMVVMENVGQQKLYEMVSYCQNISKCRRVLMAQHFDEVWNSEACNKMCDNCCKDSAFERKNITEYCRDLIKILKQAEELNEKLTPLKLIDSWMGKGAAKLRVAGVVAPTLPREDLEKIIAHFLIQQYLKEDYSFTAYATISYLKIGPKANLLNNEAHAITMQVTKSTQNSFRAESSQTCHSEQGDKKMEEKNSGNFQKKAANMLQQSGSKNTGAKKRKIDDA
# Chain of Ferritin light chain (Equus caballus) (P02791 2-175 limits assumed): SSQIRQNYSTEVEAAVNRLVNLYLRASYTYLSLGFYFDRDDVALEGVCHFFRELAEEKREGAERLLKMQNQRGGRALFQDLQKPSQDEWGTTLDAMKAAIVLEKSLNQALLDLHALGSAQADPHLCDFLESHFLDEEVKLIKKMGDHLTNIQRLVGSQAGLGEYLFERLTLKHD
# Chain of RecQ-like DNA helicase BLM (Homo sapiens) (P54132 whole entry, looked up): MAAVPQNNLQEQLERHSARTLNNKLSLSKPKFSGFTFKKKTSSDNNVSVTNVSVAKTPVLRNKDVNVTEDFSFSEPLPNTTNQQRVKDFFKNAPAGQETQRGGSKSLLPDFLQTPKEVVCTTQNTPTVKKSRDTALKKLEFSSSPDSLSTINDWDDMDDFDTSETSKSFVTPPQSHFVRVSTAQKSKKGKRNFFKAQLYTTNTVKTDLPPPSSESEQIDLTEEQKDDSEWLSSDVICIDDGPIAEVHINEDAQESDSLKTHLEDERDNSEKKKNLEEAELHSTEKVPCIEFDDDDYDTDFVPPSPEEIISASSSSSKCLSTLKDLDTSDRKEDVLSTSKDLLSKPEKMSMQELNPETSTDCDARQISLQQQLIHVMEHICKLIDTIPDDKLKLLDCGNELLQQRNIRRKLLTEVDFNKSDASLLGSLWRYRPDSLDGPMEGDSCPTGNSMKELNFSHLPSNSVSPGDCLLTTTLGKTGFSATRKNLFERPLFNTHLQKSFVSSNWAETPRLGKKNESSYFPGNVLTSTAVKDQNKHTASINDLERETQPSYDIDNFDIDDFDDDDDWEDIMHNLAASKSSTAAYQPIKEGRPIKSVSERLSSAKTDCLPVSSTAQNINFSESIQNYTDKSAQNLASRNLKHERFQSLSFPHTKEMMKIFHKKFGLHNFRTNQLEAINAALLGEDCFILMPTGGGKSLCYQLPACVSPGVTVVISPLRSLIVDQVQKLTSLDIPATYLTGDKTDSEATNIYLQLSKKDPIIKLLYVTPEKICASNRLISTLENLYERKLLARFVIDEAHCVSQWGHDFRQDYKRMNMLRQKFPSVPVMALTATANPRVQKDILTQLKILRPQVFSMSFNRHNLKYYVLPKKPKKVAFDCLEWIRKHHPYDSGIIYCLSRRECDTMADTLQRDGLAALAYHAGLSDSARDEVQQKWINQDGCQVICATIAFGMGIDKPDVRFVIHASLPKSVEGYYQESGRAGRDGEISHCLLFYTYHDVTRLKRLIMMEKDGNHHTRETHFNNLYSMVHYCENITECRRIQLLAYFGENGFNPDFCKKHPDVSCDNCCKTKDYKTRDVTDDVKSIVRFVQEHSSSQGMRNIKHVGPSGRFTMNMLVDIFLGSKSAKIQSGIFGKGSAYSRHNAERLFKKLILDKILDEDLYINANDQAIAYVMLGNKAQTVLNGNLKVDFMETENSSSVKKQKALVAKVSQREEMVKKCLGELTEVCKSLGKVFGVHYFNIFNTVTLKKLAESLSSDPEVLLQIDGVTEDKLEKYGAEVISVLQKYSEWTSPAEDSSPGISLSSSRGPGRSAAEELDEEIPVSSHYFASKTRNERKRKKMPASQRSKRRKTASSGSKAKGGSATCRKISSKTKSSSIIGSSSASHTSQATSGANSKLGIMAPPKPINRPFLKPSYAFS
structure (smiles),measurement,setting,value
CCOC(=O)C1=C(C)NC(C)=C(C(=O)OC)C1c1cccc([N+](=O)[O-])c1 (centres undefined),Potency,[1],6.31 µM (active)
same,Potency,[2],11.2 µM (active)
same,Potency,[3],inactive
same,outcome,[4],inactive
same,Potency,[5],inactive
CN1CCN(C2=Nc3ccccc3Oc3ccc(Cl)cc32)CC1,Potency,[1],5.01 µM (active)
same,Potency,[2],10 µM (active)
same,Potency,[3],inactive
same,outcome,[4],inactive
same,Potency,[5],inactive
CC(=O)[C@@]1(O)CC[C@H]2[C@@H]3CCC4=CC(=O)CC[C@]4(C)[C@H]3CC[C@@]21C,outcome,[4],inactive
same,Potency,[5],inactive
CCc1c(C)[nH]c2c1C(=O)C(CN1CCOCC1)CC2 (centres undefined),Potency,[2],inactive
same,outcome,[6],inactive
same,Potency,[3],inactive
same,outcome,[4],inactive
same,Potency,[5],inactive
NC(=Nc1ccccc1)Nc1ccccc1,outcome,[7],inactive
CCCN1C[C@H](CSC)C[C@@H]2c3cccc4[nH]cc(c34)C[C@H]21,Potency,[1],4.47 µM (active)
same,outcome,[6],inactive
same,Potency,[3],inactive
same,outcome,[4],inactive
same,Potency,[5],inactive
CNCCCN1c2ccccc2CCc2ccccc21,outcome,[6],inactive
same,Potency,[3],inactive
same,Potency,[8],inactive
same,outcome,[4],inactive
same,Potency,[5],inactive
COc1ccc2c(c1OC)C(=O)O[C@@H]2[C@H]1c2c(cc3c(c2OC)OCO3)CCN1C,outcome,[4],inactive
same,Potency,[5],inactive
CN(C)[C@@H]1C(=O)C(C(N)=O)=C(O)[C@@]2(O)C(=O)C3=C(O)c4c(O)ccc(Cl)c4[C@@H](O)[C@H]3C[C@@H]12,outcome,[4],inactive
same,Potency,[5],inactive
CCN(CC)CCCN(c1ccccc1)C1Cc2ccccc2C1,outcome,[4],inactive
same,Potency,[5],inactive
